Experimental findings from PubChem BioAssay are described below.

The assay has as its target Carbonic anhydrase 2 (Homo sapiens) (UniProt P00918). Briefly: CAII small-molecule binders, profiling panel, biochemical, small-molecule microarray, Alexa647-labelled CAII (AID 1122). The settings on record: CAII-A647 binding fluorescence, higher = more signal.
Take `Oc1ccc2cc[n+](Cc3cccc(OC(F)(F)F)c3)cc2c1`: the composite z-score came to 0.853.

`CC1CC/C=C\[C@H]2OC34C=CCN(CCN5CCOCC5)C(=O)[C@H]3N(CCCCCO)C(=O)[C@@H]4C2C(=O)O1` (stereo partly specified) displayed a composite z-score of 0.899.

Regarding `C=C(C(=O)CC[C@@H](OC(=O)c1cccnc1)c1ccc(CO)o1)C(C)C`, the composite z-score was found to be 0.614.

With `C=CCC(OC(C)=O)[C@@H]1[C@@H](N(Cc2cc3ccccc3o2)C(=O)c2cccc3ccccc23)c2cc(OCCCO)ccc2N1C(=O)Cc1ccc(OC)cc1` (stereo partly specified), the composite z-score was determined as 0.327.

Consider `C=CCN1C(=O)[C@]2(COC(c3ccc(OCCCO)cc3)=N2)Cc2ccccc21`, for which the composite z-score is 0.627.

`O=C(NCc1ccccc1)[C@@H]1c2ccccc2C(=O)N(C2CCCCC2)[C@H]1c1ccc(CO)cc1`: the composite z-score came to 0.795.

`[N-]=[N+]=NCc1ccccc1C[C@@]1(C(=O)NCc2ccccc2)N=C(c2ccc(OCCCO)cc2)O[C@@H]1c1ccccc1CN=[N+]=[N-]` registered a composite z-score of 0.669.

For the compound `CCOC(=O)C=Cc1cccc(OC)c1O`, the composite z-score was -0.288.

Compound `CN(C)CCCC[C@@H]1NC(=O)[C@H]2C[C@@H](C(=O)NCCCCCNC(=O)CS)[C@@H](c3ccc(O)cc3)N2C1=O` came in with a composite z-score of -0.204.

`COC(=O)[C@@]1(Cc2ccccc2)[C@H]2c3cc(C(=O)N(C)C)n(Cc4cc(F)c(F)c(F)c4)c3C[C@H]2CN1C(=O)c1ccccc1` registered a composite z-score of 0.656.

The compound `C=C(C)[C@@H]1CC=C(C(O)C2C=CC3C(=O)N(Cc4ccccc4)C(=O)C3N2n2cnnc2)CC1` (stereo partly specified) had a composite z-score of 0.751.

In turn, `O=C(NCCN1CCOCC1)[C@@H]1c2ccccc2C(=O)N(Cc2cc(F)cc(C(F)(F)F)c2)[C@H]1c1ccc(CO)cc1` showed a composite z-score of 0.724.

In turn, `O=C1O[C@H](c2ccccc2)[C@H](c2ccccc2)N2[C@H]1[C@@H](C(=O)NC[C@H](O)c1ccccc1)[C@]1(C(=O)Nc3ccc(C#CC4(O)CCCCCC4)cc31)[C@H]2c1ccccc1OCCO` displayed a composite z-score of 0.411.

Consider `C=C(/C(=C/C[C@@H](OC(=O)c1ccncc1)c1ccc(CO)o1)c1cc(C(=O)OC)ccc1OC)C(C)C`, for which the composite z-score was 0.588.

For the compound `COc1ccc([Si](C)(C)[C@@H]2[C@@H](CCO)O[C@]3(C(=O)N(Cc4ccccc4)c4ccc(N(C=O)c5ccccc5)cc43)[C@H]2C)cc1`, the composite z-score came out at 0.497.

For `CCCCCCC#C[Si](O[C@H](c1ccccc1)c1cn([C@H](C)c2ccccc2)nn1)(C(C)C)C(C)C`, the composite z-score is -0.0858.

In turn, `[N-]=[N+]=NCc1ccccc1[C@@H]1OC(c2ccc(OCCCO)cc2)=N[C@]1(Cc1ccccc1)C(=O)O` displayed a composite z-score of 0.607.

As to `CCCC[C@@H]1C[C@H]1[C@@H](NC(=O)c1ccccc1)c1ccc(-c2ccccc2)cc1`, the composite z-score was 0.498.

Compound `Cc1ccc(S[C@]2(C(=O)NCCN3CCOCC3)CC(=O)N(C3CCCCC3)[C@@H]2c2ccc(CO)cc2)cc1` yielded a composite z-score of 0.617.

With `CC(C)NC(=O)[C@@]1(c2ccc([N+](=O)[O-])cc2)CC(=O)N(C(C)C)[C@@H]1c1ccc(CO)cc1`, the composite z-score was found to be 0.718.

Consider `C=CCN1Cc2ccccc2C[C@@]2(COC(c3ccc(OCCCO)cc3)=N2)C1=O`, for which the composite z-score is 0.598.

`COCCn1c(C(=O)N2CCCC2)cc2c1C[C@H]1CN(C(=O)c3ccccc3)[C@@](Cc3ccc(OC)cc3)(C(=O)OC)[C@@H]21` displayed a composite z-score of 0.868.

`C=C[C@@H](C)[C@@H](OC(=O)Nc1ccc(OC)cc1)c1ccc(O)c2ccccc12`: the composite z-score was 0.283.

Take `COCCOC(=O)N1C(=O)[C@@]2(c3ccccc31)[C@H](C(=O)N1CCCCCCC1)[C@H]1C(=O)O[C@H](c3ccccc3)[C@H](c3ccccc3)N1[C@@H]2c1ccccc1OCCO`: the composite z-score stood at 0.838.

Consider `COCCn1c(C(=O)N(C)C)cc2c1C[C@H]1CN(C(=O)c3ccccc3)[C@@](Cc3ccc(F)cc3)(C(=O)OC)[C@@H]21`, for which the composite z-score is 0.859.

On to `CC(C)N1C(=O)c2ccccc2[C@](C)(C(=O)NCCCN(C)C)[C@@H]1c1ccc(CO)cc1`, for which the composite z-score was determined as 0.526.

In the case of `O=C1C2C=CC(C(O)c3ccc(-c4ccccc4)s3)N(Nc3ccccc3F)C2C(=O)N1c1ccccc1` (stereo unspecified), the composite z-score was determined as 0.69.

For the compound `CN1C(=O)C2C(C1=O)C1C=C(c3ccc(CO)cc3)C2C(C2CC2)N1Cc1sc2ccccc2c1Cl` (stereo unspecified), the composite z-score came to 0.661.

`CO[C@H]1O[C@H](CO)[C@@H](OC(=O)Nc2ccc3c(c2)OCO3)[C@H](OC(=O)Nc2ccc3c(c2)OCO3)[C@H]1OC(=O)Nc1ccc2c(c1)OCO2` yielded a composite z-score of 0.7.

As for `C=CC[C@]1(C(=O)NCCN2CCOCC2)N=C(c2ccc(OCCCO)cc2)O[C@H]1c1ccccc1N=[N+]=[N-]`, the composite z-score turned out to be 0.691.

As for `C=CCNC(=O)[C@@H]1[C@H]2C(=O)O[C@H](c3ccccc3)[C@H](c3ccccc3)N2[C@H](c2ccccc2OCCO)[C@@]12C(=O)N(C(=O)OCCOC)c1ccc(C#CCC(C(=O)OC)C(=O)OC)cc12`, the composite z-score is 0.505.

On to `CC(C)[C@H]1COC(=O)N1C(=O)[C@H]1[C@@H](c2ccccc2)N(c2ccccc2)O[C@@H]1C`, for which the composite z-score was -0.004.

Compound `O=C1O[C@@H](c2ccccc2)[C@@H](c2ccccc2)N2[C@@H](c3ccc(O)cc3)[C@]3(C(=O)Nc4ccc(C#CCCO)cc43)[C@@H](C(=O)O)[C@H]12` showed a composite z-score of 0.653.

The compound `Cc1ccc(S[C@]2(C(=O)NCCCN(C)C)CC(=O)N(C(C)C)[C@@H]2c2ccc(CO)cc2I)cc1` came in with a composite z-score of 0.721.

`Cc1ccc(N2C(=O)c3ccccc3[C@](C)(C(=O)NCCN3CCOCC3)[C@@H]2c2ccc(CO)cc2)nc1` yielded a composite z-score of 0.494.

As for `COC(=O)C(CC#Cc1ccc2c(c1)[C@]1(C(=O)N2)[C@H](C(=O)N2CCCCCCC2)[C@H]2C(=O)O[C@H](c3ccccc3)[C@H](c3ccccc3)N2[C@@H]1c1ccccc1OCCO)C(=O)OC`, the composite z-score is 1.08.
